# Assay results from PubChem BioAssay (EPA / NIEHS).
# Values joined by “and” are separate entries in the source; they are usually repeats but may differ in a detail not shown here. Identical values can stand only once. Active and inactive are the calls of the source. The calls were made as follows: active = hit-call score of the fitted dose curve at least 0.9, where 1 is the maximum; inactive = score below 0.9.
# Test: ATG_NFI_CIS: Attagene CIS-FACTORIAL HepG2 Assay for human Nuclear Factor I (NFI) (AID 2282989)
# Details: HepG2 cis-regulatory reporter, NFI response element transcription; actives raise or lower the signal
# Description: ATG_CIS is a cell-based, multiplexed-readout assay that uses HepG2, a human liver cell line, with measurements taken at 24 hours after chemical dosing in a 24-well plate.ATG_NFI_CIS is one of 52 assay component(s) measured or calculated from the ATG_CIS assay. It is designed to make measurements of mRNA induction, a form of inducible reporter, as detected with fluorescence intensity signals by Reverse transcription polymerase chain reaction (RT-PCR) and Capillary electrophoresis technology.Data from the assay component ATG_NFI_CIS was analyzed into 1 assay endpoint. This assay endpoint, ATG_NFI_CIS, was analyzed with bidirectional fitting relative to DMSO as the negative control and baseline of activity. Using a type of inducible reporter, measures of mRNA for gain or loss-of-signal activity can be used to understand the reporter gene at the transcription factor-level as they relate to the gene NFIA. Furthermore, this assay endpoint can be referred to as a primary readout, because this assay has produced multiple assay endpoints where this one serves a reporter gene function. To generalize the intended target to other relatable targets, this assay endpoint is annotated to the dna binding intended target family, where the subfamily is nuclear factor I.
# Human liver HepG2 cells are transiently transfected with multiple reporter transcription units (MRTUs) in 6-well plates using FuGene 6 reagent (Roche; 3 ml FuGene/1 mg DNA). The MRTU constructs are regulated by a cis-regulating element (promoter). […] A major difference between the CIS and TRANS system is that in CIS activities of endogenous TFs are measured, whereas the TRANS assay evaluates changes in activities of exogenous, chimeric NR-Gal4 proteins. […] At the end of 24 hour incubation, total RNA was isolated using TriZol reagent (Invitrogen). The isolated RNA is then reverse-transcribed using oligo(dT) primer and Mo-MLV reverse transcriptase (Invitrogen) with DNAse I (Ambion) treatment for 30 min. The one-tenth of the produced cDNA was amplified by PCR using Taq DNA polymerase (Invitrogen) and two reporter sequence-specific primers. The PCR products were fluorescently labeled by primer extension with 6-arboxyfluorescein (6-FAM) 5'-labeled reporter sequence-specific primer (2 min at 95 C, 20 s at 68 C and 10 min at 72 C) and these products were digested with 5U of HpaI (New England Biolabs) for 2h at 37 C. The fragments were purified using Qiaquick PCR columns (Qiagen), analyzed on an ABI 3130xL genetic analyzer (Applied Biosystems) with peak positions identified by using a set of X-rhodamine (ROX)-labeled MapMarker1000 molecular weight standards (BioVentures). The raw capillary electrophoresis data was processed using Attagraph software (Attagene).
Compound,outcome,AC50
CS(C)(=O)=O,inactive,–
Nc1ccc(Oc2cccc(Oc3ccc(N)cc3)c2)cc1,–,166 µM (active)
CCCCCCCCCCCCCCCC[N+](C)(C)Cc1ccccc1,inactive,–
OCC(F)(F)C(F)(F)C(F)(F)F,inactive,–
O=S(=O)(OCCOC(F)(F)F)C(F)(F)F,inactive,–
COC(=O)C1CCC(C(=O)OC)CC1 (stereo not given),inactive,–
C=CC(F)(F)C(F)(F)C(F)(F)C(F)(F)C(F)(F)C(F)(F)C(F)(F)C(F)(F)C=C,inactive,–
c1ccc(B(c2ccccc2)c2ccccc2)cc1,–,26.7 µM (active)
CC/C=C\CCOC(=O)c1ccccc1,inactive,–
O=P(O)(O)OCCC(F)(F)C(F)(F)C(F)(F)C(F)(F)C(F)(F)C(F)(F)F,inactive,–
NC(=O)C(F)(F)C(F)(F)C(F)(F)C(F)(F)F,inactive,–
CCCCCC=O,inactive,–
CCCCCCCCC(F)(F)C(F)(F)C(F)(F)C(F)(F)C(F)(F)C(F)(F)F,–,36 µM (active)
C=C(C)C(=O)OCCC(F)(F)C(F)(F)C(F)(F)C(F)(F)C(F)(C(F)(F)F)C(F)(F)F,inactive,–
CCO[Si](CCC(F)(F)C(F)(F)C(F)(F)C(F)(F)C(F)(F)C(F)(F)F)(OCC)OCC,inactive,–
O[Si](c1ccccc1)(c1ccccc1)c1ccccc1,–,100 µM (active)
CC(C)OC(=O)c1ccccc1C(=O)OC(C)C,inactive,–
Nc1ccc([N+](=O)[O-])cc1O,inactive,–
CCCCC(CC)COP(=O)(O)OCC(CC)CCCC (stereo not given),inactive,–
O=S(=O)(O)c1ccc2ccccc2c1,inactive,–

Compound,outcome,AC50
OCC(F)(F)C(F)(F)C(F)(F)C(F)(F)C(F)(F)C(F)F,inactive,–
O=C(O)C(F)(OC(F)(F)C(F)(OC(F)(F)C(F)(OC(F)(F)C(F)(F)C(F)(F)F)C(F)(F)F)C(F)(F)F)C(F)(F)F (stereo not given),inactive,–
FC(F)(F)C(F)(F)C(F)(F)CI,inactive,–
CC(C)(C)C(=O)CC(=O)C(F)(F)C(F)(F)C(F)(F)F,inactive,–
O=C(O)C(F)(F)C(F)(F)F,inactive,–
O=S(=O)(O)C(F)(F)C(F)(F)C(F)(F)C(F)(F)C(F)(F)C(F)(F)C(F)(F)F,inactive,–
OCCCC(F)(F)C(F)(F)C(F)(F)C(F)(F)C(F)(F)C(F)(F)C(F)(F)F,–,71.1 µM (active) and 267 µM (active)
O=C(C=Cc1ccccc1)OCC=Cc1ccccc1,inactive,–
Cc1ccc(S(=O)(=O)NCl)cc1,inactive,–
CCN(Cc1cccc(S(=O)(=O)O)c1)c1ccc(C(=C2C=CC(=[N+](CC)Cc3cccc(S(=O)(=O)O)c3)C=C2)c2ccc(O)cc2S(=O)(=O)[O-])cc1,inactive,–
CCCCCCOC(=O)c1ccccc1,inactive,–
CCCCCCS,inactive,–
O=C(OCCOCCOCCOC(=O)c1ccccc1)c1ccccc1,inactive,–
FC(F)(F)C(F)(F)CNCC(F)(F)C(F)(F)F,inactive,–
FC(F)(F)C(F)(F)C(F)(F)C(F)(F)C(F)(F)C(F)(F)CC1CO1 (stereo not given),inactive,–
O=C(Cl)C(F)(F)C(F)(F)C(F)(F)C(F)(F)C(F)(F)C(F)(F)C(F)(F)C(F)(F)F,inactive,–
Nc1cc(Cl)c(N)c(Cl)c1,inactive,–
FC(F)(F)C(F)(F)C(F)(F)C(F)(F)C(F)(F)CCI,inactive,–
CC(CCl)OP(=O)(OC(C)CCl)OC(C)CCl (stereo not given),inactive,–
C=C(C)C(=O)OCC(F)(F)C(F)(F)C(F)(F)F,inactive,–
